Measurements as given in PubChem BioAssay (EPA / NIEHS).
Records with an inconclusive call do not appear. Some compounds were tested as several samples or in several runs, with calls that do not always agree. Active and inactive are the calls of the source. The calls were made as follows, unless noted: active = hit-call score of the fitted dose curve at least 0.9, where 1 is the maximum; inactive = score below 0.9.

Experiments:
[1] = BSK_BT_PBMCCytotoxicity: PBMC Cytotoxicity Assessment in the BioMAP Diversity Plus: BT Assay (AID 2284225); conditions: primary human B cells with PBMC;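 also: PBMC viability measured by Alamar Blue dye reduction fluorescence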
In short: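 75,000 cells/well; cpd 1 h → SEB + TSST-1 (20 ng/mL final each) → 90 h → Alamar Blue 6 h → fluor. 546/580 nm. DMSO = neg. control/baseline.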

[2] = read-out: Secreted IgG (sIgG), gene 3500; experiment: BSK_BT_sIgG: BioMAP Diversity Plus: BT Assay for Secreted IgG (sIgG) Biomarker Activity (AID 2284226); conditions: primary human B cells with PBMC
In short: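 Secreted IgG from a human primary B cell–PBMC co-culture was measured by ELISA 24 hours after dosing, with DMSO defining baseline activity.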

[3] = BSK_BT_Bcell_Proliferation: Viability Assessment in the BioMAP Diversity Plus: BT Assay for B cell Proliferation (AID 2284227); conditions: primary human B cells with PBMC
In short: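 Human B cells co-cultured with PBMC were dosed with test chemicals and relative cell number was quantified by SRB staining at 72 h. Cells were fixed in 10% TCA, stained with 0.1% SRB and read at 560 nm. Activity was fitted in the positive direction against DMSO.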

[4] = read-out: Interleukin 6 (IL6), IL6 (gene 3569); experiment: BSK_BT_xIL6: BioMAP Diversity Plus: BT Assay for Interleukin 6 (IL6) Biomarker Activity (AID 2284228); conditions: primary human B cells with PBMC
In short: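 Secreted IL-6 in the primary human B cell plus PBMC system, measured by Luminex at 24 h post-chemical, DMSO as baseline. Alamar Blue viability: 75,000 cells/well, chemical 1 h before SEB/TSST-1 (20 ng/mL each), 90 h, then 6 h dye.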

[5] = read-out: Interleukin 17A (IL17A), IL17A (gene 3605); experiment: BSK_BT_xIL17A: BioMAP Diversity Plus: BT Assay for Interleukin 17A (IL17A) Biomarker Activity (AID 2284229); conditions: primary human B cells with PBMC
In short: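 Luminex xMAP quantification of secreted IL-17A after 24 h chemical exposure of a primary human B cell/PBMC co-culture. Signal increases fitted relative to DMSO negative control.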

[6] = IUF_NPC1b_proliferation_BrdU_72hr: Leibniz Research Institute for Environmental Medicine (IUF) 72-hour Neural Progenitor Cell Bromodeoxyuridine (BrdU) Proliferation Assay (NPC1b) (AID 2284207)
In short: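 Proliferation of primary human neural progenitor cells: 72 h compound treatment at 37C, 5% CO2, pH 7.2-7.6, in EGF/FGF-containing medium. Readout is BrdU uptake (last 16 h) by chemiluminescent ELISA, normalised to DMSO.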

[7] = IUF_NPC1a_proliferation_area_72hr: Leibniz Research Institute for Environmental Medicine (IUF) 72-hour Neural Progenitor Cell Proliferation Area Assay (NPC1a) (AID 2284208)
In short: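 Proliferation read as increase in sphere area by phase-contrast imaging over 72 h continuous compound exposure (no renewal) of hNPC spheres grown with EGF/FGF at 37C, 5% CO2. Growth-factor withdrawal served as positive control; DMSO as baseline.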

[8] = IUF_NPC1_viability_72hr: Viability Assessment at 72 hours in the Leibniz Research Institute for Environmental Medicine (IUF) Neural Progenitor Cell Proliferation Assay (NPC1) (AID 2284209)
In short: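 Each well receives one 0.3 mm progenitor sphere from fetal brain cortex; test chemical is added at plating and left three days. Viability comes from alamar blue fluorescence, multiplexed with LDH and BrdU readouts in the same well.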

[9] = CCTE_Mundy_HCI_Cortical_Synap_Neur_Matur_NeuriteSpotCountPerNeuriteLength: CCTE's Synaptogenesis and Neurite Maturation Assay in rat cortical cells for Neurite Spot Count per Neurite Length, Mundy Lab (AID 2284210)
In short: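 Primary rat cortical neurons, compound exposure DIV 7–12, 288.33 h endpoint. Hoechst, anti-MAP2 and anti-synaptophysin labelling; neurite-associated puncta per neurite length scored by automated imaging relative to DMSO controls.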

[10] = CCTE_Mundy_HCI_Cortical_Synap_Neur_Matur_BPCount: CCTE's Synaptogenesis and Neurite Maturation Assay in rat cortical cells for Branch Point Count, Mundy Lab (AID 2284211)
In short: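 Branch point number is quantified by automated imaging of fluorescently labelled neurites and synapses in rat primary cortical neurons exposed from DIV 7 to DIV 12. Activity is analysed relative to DMSO negative control.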

[11] = CCTE_Mundy_HCI_Cortical_NOG_NeuriteCount: CCTE's Neurite Outgrowth Assay in rat cortical cells for Neurite Count, Mundy Lab (AID 2284212);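 also: cells fixed about two days after chemical exposure began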
In short: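 Neurite number per cell from high-content imaging of betaIII-tubulin immunostaining, with Hoechst nuclear counterstain.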

[12] = CCTE_Mundy_HCI_Cortical_NOG_NeuriteLength: CCTE's Neurite Outgrowth Assay in rat cortical cells for Neurite Length, Mundy Lab (AID 2284213)
In short: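 Neurite length was read by high-content imaging of βIII-tubulin-labelled neurites in rat primary cortical cultures. Activity was fitted relative to DMSO.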

[13] = CCTE_Mundy_HCI_Cortical_Synap_Neur_Matur_NeuriteLength: CCTE's Synaptogenesis and Neurite Maturation Assay in rat cortical cells for Neurite Length, Mundy Lab (AID 2284214)
In short: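 Neurite length in rat primary cortical cultures is imaged after MAP2, synaptophysin and Hoechst staining. Dosing starts DIV 7, ending DIV 12; DMSO serves as negative control and baseline.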

[14] = CCTE_Mundy_HCI_Cortical_Synap_Neur_Matur_NeuriteSpotCountPerNeuron: CCTE's Synaptogenesis and Neurite Maturation Assay in rat cortical cells for Neurite Spot Count per Neuron Count, Mundy Lab (AID 2284215)
In short: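 High-content imaging counts synaptophysin puncta along MAP2-labelled neurites per neuron after chemical exposure of rat cortical cells from DIV 7 to termination at DIV 12 (AraC added DIV 5). Loss of signal relative to DMSO.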

[15] = CCTE_Mundy_HCI_Cortical_Synap_Neur_Matur_SynapseCount: CCTE's Synaptogenesis and Neurite Maturation Assay in rat cortical cells for Synapse Count, Mundy Lab (AID 2284218)
In short: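 Synapse count per neuron is measured in rat cortical neurons exposed to chemicals between DIV 7 and DIV 12, with glial growth arrested by AraC at DIV 5. Synaptophysin and MAP2 staining is imaged automatically; activity is fitted relative to DMSO.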

[16] = CCTE_Mundy_HCI_Cortical_Synap_Neur_Matur_NeuriteCount: CCTE's Synaptogenesis and Neurite Maturation Assay in rat cortical cells for Neurite Count, Mundy Lab (AID 2284222);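 also: exposure from day 7 to day 12 in vitro with readout at day 12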
In short: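 Rat primary cortical cells; AraC added at DIV 5, chemicals dosed with media change at DIV 7 through DIV 12. MAP2/synaptophysin/Hoechst immunostaining, high-content imaging of neurite number; fitted relative to DMSO.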

[17] = CCTE_Mundy_HCI_Cortical_Synap_Neur_Matur_CellBodySpotCount: CCTE's Synaptogenesis and Neurite Maturation Assay in rat cortical cells for Cell Body Spot Count, Mundy Lab (AID 2284223)
In short: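 High-content imaging counts synaptophysin puncta on neuronal cell bodies per neuron after MAP2/synaptophysin immunostaining. Rat primary cortical cells, glia arrested with AraC at DIV 5, were exposed DIV 7–12; signal decrease measured against DMSO.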

[18] = CCTE_Mundy_HCI_hNP1_Pro_ResponderAvgInten: CCTE's Proliferation Assay in human neuroprogenitor cells, Mundy Lab (AID 2284224; active = hit-call score of the fitted dose curve at least 0.9, where 1 is the maximum;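 also: human neural progenitor cells hNP1 derived from WA09 embryonic stem cells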)
In short: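 Proliferation was scored as BrdU labelling intensity in human neural progenitors derived from WA09 embryonic cells, measured 26.25 hours after chemical dosing. Activity was fitted relative to DMSO.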

Measured: AC50

O=C(O)C(F)(F)C(F)(F)F
inactive: [1] | [2] | [3] | [4] | [5]

CS(C)(=O)=O
inactive: [1] | [2] | [3] | [4] | [5]

CC(CCl)OP(=O)(OC(C)CCl)OC(C)CCl (stereo unspecified)
inactive: all assays above

O=S(=O)(OCC(F)F)C(F)(F)F
inactive: [1] | [2] | [3] | [4] | [5]

OCC(F)(F)C(F)(F)C(F)(F)C(F)(F)C(F)(F)C(F)F
inactive: [1] | [2] | [3] | [4] | [5]

OCC(F)(F)C(F)(F)C(F)(F)C(F)(F)C(F)(F)C(F)(F)F
inactive: [1] | [2] | [3] | [4] | [5]
active: [1] 41 µM | [2] 43.9 µM | [3] 47.7 µM

O=C(CC(=O)C(F)(F)C(F)(F)F)C(F)(F)F
inactive: [1] | [2] | [3] | [4] | [5]

O=C(O)C(F)(F)C(F)(F)OC(F)(F)F
inactive: [18] | [1] | [2] | [3] | [4] | [5]

FC(F)(F)C(F)(F)C(F)(F)C(F)(F)C(F)(F)C(F)(F)CCS
inactive: [1] | [2] | [3] | [4] | [5]

FC(F)(F)C(F)(F)C(F)(F)C(F)(F)C(F)(F)C(F)(F)C(F)(F)C(F)(F)F
inactive: [18] | [1] | [2] | [3] | [4] | [5]

C=C(C)C(=O)OCC(F)(F)C(F)(F)C(F)(F)C(F)(F)C(F)(F)C(F)(F)C(F)(F)F
inactive: [1] | [2] | [3] | [4] | [5]

C=C(C)C(=O)OCC(F)(F)C(F)(F)C(F)(F)F
active: [3] 2.27 µM
inactive: [18] | [1] | [2] | [3] | [4] | [5]

O=C(O)C(F)(F)C(F)(F)C(F)(F)F
inactive: [18] | [1] | [2] | [3] | [4] | [5]

FC(F)(F)C(F)(F)C(F)(F)C(F)(F)CCI
inactive: [1] | [2] | [3] | [4] | [5]

FC(F)(Br)C(F)(F)C(F)(F)C(F)(F)C(F)(F)C(F)(F)Br
inactive: [1] | [2] | [3] | [4] | [5]
